CYP2C19 inhib: inhibitors of human CYP2C19. CYP2C19 Supersomes, luciferin-H EGE luminescence, 30 min. P33261. hit rate 21% among 96,000. inhibition, % at 5 µM;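 active means CYP2C19 inhibition above a set limit at 5 µM in the primary screen, cut at about 50% in these data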;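 further: plate controls were negative control wells for no effect and 2.5 mM tranylcypromine positive control for full effect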
CYP2C9 inhib: inhibitors of human CYP2C9 | inhibition, % at 5 µM | CYP2C9 Supersomes, luciferin-H conversion, luminescence | hit rate 20% among 96,000 | AID 777;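 active means blocking of liver enzyme CYP2C9 beyond about 50% at 5 µM, limit read from the data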
Target sequence (P11712 whole entry, looked up): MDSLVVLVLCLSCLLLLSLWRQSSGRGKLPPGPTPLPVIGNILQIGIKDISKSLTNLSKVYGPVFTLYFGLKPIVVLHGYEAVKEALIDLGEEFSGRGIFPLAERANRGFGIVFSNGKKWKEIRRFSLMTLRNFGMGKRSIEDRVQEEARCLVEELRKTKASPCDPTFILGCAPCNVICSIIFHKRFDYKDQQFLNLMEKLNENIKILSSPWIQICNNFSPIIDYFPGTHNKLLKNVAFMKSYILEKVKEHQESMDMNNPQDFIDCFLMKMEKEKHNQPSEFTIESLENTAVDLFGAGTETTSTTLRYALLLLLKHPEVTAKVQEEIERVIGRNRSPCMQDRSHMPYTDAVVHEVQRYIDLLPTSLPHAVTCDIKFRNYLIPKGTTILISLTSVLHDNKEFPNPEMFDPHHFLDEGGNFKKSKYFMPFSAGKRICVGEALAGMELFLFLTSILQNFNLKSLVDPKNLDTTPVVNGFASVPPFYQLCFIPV
CYP2C9 act: CYP2C9 (human) activation | recombinant CYP2C9, luciferin-H conversion, luminescence; active compounds read high; factor 1 = untreated enzyme, 0 = blocked | activation factor at 5 µM | hit rate 1.4% among 96,000 | P11712;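 active means activation factor of 2 or more for CYP2C9 at a 5 µM dose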;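 further: 0 = sulfaphenazole-blocked wells and 1 = vehicle-only wells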
PostGolgi yeast: growth inhibition of a yeast mutant, post-Golgi transport screen. hit rate 0.9% among 98,000. post-Golgi transport phenotypic cell assay. inhibition, % at 10 µM;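 further: yeast cells grown in 1536-well plates; yeast grown about 18 h at 30C before absorbance read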
CYP2C19 act: activators of human cytochrome P450 2C19. 96,000 tested, under 10 active. recombinant CYP2C19, luciferin-H EGE luminescence; active compounds read high; 0 = fully inhibited enzyme, 1 = untreated enzyme. P33261. activation factor at 5 µM;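 active means activation factor of at least 2 at 5 µM in the primary screen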;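 further: 0 = wells with 2.5 mM tranylcypromine and 1 = vehicle-only wells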
PostGolgi ctrl: growth of the yeast control strain, post-Golgi counter-screen. efflux-deficient yeast background strain, growth absorbance A615, 16 h. inhibition, % at 10 µM. hit rate 5% among 98,000. AID 738
* hit, by the source's call; nt = no result given. An excerpt weighted towards active compounds, which were near 32% of everything screened. Unless noted, no stated cut-off is given here; in the data, active means inhibition above about 30%; inactive means the rest.

SMILES	CYP2C19 inhib	CYP2C9 inhib	CYP2C9 act	PostGolgi yeast	CYP2C19 act	PostGolgi ctrl
CC(/C=C/c1cccs1)=C\C(=O)O	-13.2	-1.0	1	-8.7	1.1	32.1*
CC(C)CC(NC(=O)C1CCC(C)CC1)C(=O)Nc1ccc2c(c1)OCCO2 (centres undefined)	44.1	52.2*	0.5	-3.8	0.6	5.3
COc1ccc(C(=O)Nc2ccc3c4c(cccc24)CC3)cc1	2.7	-124.8	2.2*	1.4	1	4.0
COc1ccc(CCN2C(=O)CC(C(N)=O)SC2=Nc2ccccc2)cc1OC (centres undefined)	67.5*	19.1	0.8	18.6	0.3	4.7
Cc1cccc(NC(=O)/C(=C\c2cccs2)NC(=O)c2ccccc2)c1	2.3	11.9	0.9	-6.0	1	1.3
CC(C)CC(=O)Nc1ccc(F)c(Cl)c1	27.6	30.0	0.7	9.3	0.7	17.7
CCOCc1nnc(NC(=O)CSc2ccccc2)s1	49.4	50.6*	0.5	-9.5	0.5	9.4
CCOC(=O)Cc1nnc(NC(=O)C(CC)Sc2nnc3c4ccccc4n(C)c3n2)s1 (centres undefined)	48.5	94.1*	0.1	-6.2	0.5	5.7
COC(=O)C(O)(CC(=O)Nc1cccc(SC)c1)C(F)(F)F (centres undefined)	32.2	11.4	0.9	-1.0	0.7	-2.4
O=S(=O)(Nc1ncccc1O)c1ccc(Cl)cc1	86.0*	17.7	0.8	1.6	0.1	5.7
Cc1cc(Oc2nnnn2-c2ccccc2)ccc1Cl	58.2*	61.2*	0.4	4.4	0.4	14.9
CC1CCCCC1NC(=O)COn1nnc2ccc(Cl)cc21 (centres undefined)	97.9*	-85.0	1.9	0.2	0	-0.5
O=C(NCc1ccc(Cl)cc1)C1=Cc2cc(Cl)ccc2OC1	-6.1	-3.7	1	21.3	1.1	5.0
COC(=O)c1cc2ccsc2n1CC(=O)Nc1cc(C)cc(C)c1	38.0	66.4*	0.3	-5.0	0.6	-0.6
COc1ccccc1-c1cc(-c2cc(Cl)ccc2O)n[nH]1	8.2	11.3	0.9	-2.1	0.9	5.7
COc1ccc(C(=O)Nc2nnc(C(F)(F)F)s2)cc1	6.3	75.0*	0.3	-3.4	0.9	41.8*
OC(CN1CCOCC1)CN(c1ccccc1)c1ccccc1 (centres undefined)	69.5*	64.9*	0.4	-2.5	0.3	-2.9
O=C(/C=C/c1cccs1)c1ccc(Br)cc1	4.5	9.0	0.9	-0.5	1	2.9
Cc1csc(NC(=O)CSc2ncn(-c3ccccc3)n2)n1	18.9	20.1	0.8	0.2	0.8	2.2
CC1CCC/C(=N\NC(=S)NCc2ccccc2)C1 (centres undefined)	82.0*	85.2*	0.1	-6.9	0.2	-8.2
COc1cc(C2N(c3cccc(Cl)c3)C(=O)C3CCCN32)cc(OC)c1OC (centres undefined)	42.8	17.4	0.8	1.8	0.6	9.5
Cc1nn(-c2ccccc2)c(C)c1C(=O)OCC(=O)NC12CC3CC(CC(C3)C1)C2	67.5*	27.0	0.7	0.7	0.3	18.3
CC(C)(C)C(=O)Nc1c2c(nc3c1CCC3)CCCC2	0.9	0.8	1	1.6	1	0.6
CCOc1ccc(NC(=O)c2cccc3c2C(=O)N(Cc2cccnc2)C3)cc1	20.0	77.0*	0.2	-4.0	0.8	32.4*
O=C(c1cc(Cl)ccc1Cl)N1CCN(c2ccccn2)CC1	94.1*	92.1*	0.1	7.1	0.1	-8.6
SMILES	CYP2C19 inhib	CYP2C9 inhib	CYP2C9 act	PostGolgi yeast	CYP2C19 act	PostGolgi ctrl
COc1ccc(NC(=O)CSc2nccn2-c2ccccc2)cc1	86.4*	68.8*	0.3	-6.3	0.1	-8.6
O=C(O)CN1C(=O)SC(Nc2ccc(Cl)cc2)C1=O (centres undefined)	15.9	0.0	1	-2.7	0.8	7.6
COc1cccc(C2/C(=C(/O)c3ccccc3)C(=O)C(=O)N2CCCC(=O)O)c1 (centres undefined)	9.1	6.6	0.9	-3.4	0.9	1.8
O=C(Nc1ccc2nn(-c3ccccc3)nc2c1)c1ccc2c(c1)OCCO2	58.9*	55.5*	0.4	7.7	0.4	19.4
CC(=O)C1=C(C)NC(SCC(=O)c2ccc(-c3ccccc3)cc2)=C(C#N)C1c1cccnc1 (centres undefined)	95.5*	86.0*	0.1	-6.8	0	14.3
CC(=O)N1CCc2cc(S(=O)(=O)NC(CC(C)C)C(=O)Nc3cc(C(=O)O)ccc3C)ccc21 (centres undefined)	-10.9	-14.3	1.1	5.3	1.1	-1.2
O=C(NCc1ccccc1)NC(=O)c1ccccc1	37.3	4.8	1	6.8	0.6	6.2
CN(CCOc1ccc(-c2ccn(S(=O)(=O)c3cccc4ccccc34)n2)cc1)c1ccccn1	50.0*	49.4	0.5	6.0	0.5	15.2
O=C(COC(=O)Cn1cnc2ccccc21)NCCC1=CCCCC1	-2.8	-12.5	1.1	1.3	1	-6.5
Cc1cc(C)n2nc(SCc3cc(=O)oc4cc(O)ccc34)nc2n1	-14.5	19.6	0.8	-2.9	1.1	0.5
CC(NC(=O)C(NC(=O)C1CCCN1C(=O)OC(C)(C)C)C(C)C)C(N)=O (centres undefined)	nt	nt	nt	-0.9	nt	2.3
CC(Oc1ccccc1)C(=O)Nc1ccccc1O (centres undefined)	86.8*	86.9*	0.1	-1.8	0.1	-0.5
CCCCC(=O)Nc1ccc(C(=O)N2CCC(C(=O)OCC)CC2)cc1	67.7*	53.6*	0.5	-6.1	0.3	4.2
CC(C)CCn1cnc2c(NCc3ccccc3)ncnc21	5.6	16.8	0.8	-4.1	0.9	18.3
COCCNC(=O)Cn1cc2c(n1)CCC(C)C2 (centres undefined)	3.9	-18.4	1.2	-5.7	1	-2.9
OCC1OC(n2nnc3ccccc32)C(O)C(O)C1O (centres undefined)	-14.5	-18.9	1.2	-6.1	1.1	6.1
O=C(Nc1ccc2c(c1)OCCO2)C1CCCN1S(=O)(=O)c1ccc(Cl)cc1 (centres undefined)	87.5*	96.5*	0	0.2	0.1	-7.3
O=C(Nc1nnc(C(F)(F)F)s1)c1cccnc1	nt	nt	nt	4.0	nt	0.5
COc1ccc(CN2CCOCC2)cc1Br	27.3	5.6	0.9	2.5	0.7	5.7
COc1ccc(Cl)cc1C(=O)CSc1nc(N)cc(N)n1	19.7	-307.9	4.1*	-3.3	0.8	6.8
COc1ccccc1N1CCN(S(=O)(=O)Cc2ccccc2Cl)CC1	73.3*	-331.3	4.3*	-2.6	0.3	8.2
CC(=O)N1CCN(c2cc(N3CCc4ccccc4C3)c(F)cc2[N+](=O)[O-])CC1	37.3	54.3*	0.5	0.0	0.6	23.1
COc1cccc(-n2nnnc2SCC(=O)c2cc(OC)ccc2OC)c1	10.6	23.2	0.8	-7.4	0.9	-5.0
CC(C)(C)n1nnnc1CN(Cc1ccc(F)cc1)Cc1ccco1	92.8*	86.6*	0.1	-4.4	0.1	27.7
Cc1cc(N2CCN(c3nnnn3-c3ccccc3)CC2)n2ncnc2n1	65.6*	30.7	0.7	13.2	0.3	3.3

Screens as filed in PubChem BioAssay.
